Assay results: PubChem BioAssay (NCI)
About 79,000 compounds went through this panel and 15% of them were active in at least one assay; those are over-represented in the sample as a whole. Unmarked numbers belong to inactive results. Calls of active or inactive are those of the source. No stated cut-off is given here; in the data, active means growth inhibition above about 70%; inactive means the rest.

Legend:
[1] = NCI Yeast Anticancer Drug Screen. Data for the rad50 strain (AID 155);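 further: 0% = growth of vehicle-only cultures of the same strain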; settings: S. cerevisiae rad50 strain growth inhibition; at 50.0 µM; stronger effect = higher value
Method in brief: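 Compounds were tested on a yeast strain with an engineered DNA damage repair alteration; the reported value is growth inhibition normalised to vehicle treatment.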

[2] = NCI Yeast Anticancer Drug Screen. Data for the mec2-1 strain (AID 157); settings: S. cerevisiae mec2-1 strain, at 50.0 µM, stronger effect = higher value
Method in brief: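 Each compound was tested on mec2-1 yeast, a strain altered in DNA damage repair or cell cycle control. Growth inhibition is reported relative to vehicle.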

[3] = NCI Yeast Anticancer Drug Screen. Data for the sgs1 mgt1 strain (AID 161);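 further: 0% = growth of cultures given vehicle only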; settings: S. cerevisiae sgs1 mgt1 strain, at 50.0 µM, stronger effect = higher value
Method in brief: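 Read-out: growth inhibition vs vehicle controls. Cells: mutant yeast strain deficient in DNA damage repair.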

[4] = NCI Yeast Anticancer Drug Screen. Data for the cln2 rad14 strain (AID 165);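 further: 0% = growth equal to vehicle treated cultures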; settings: S. cerevisiae cln2 rad14 strain, at 50.0 µM, stronger effect = higher value
Method in brief: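 Test compounds were added to cln2 rad14 yeast cultures; inhibition of growth was then determined by comparison with vehicle treatment.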

[5] = NCI Yeast Anticancer Drug Screen. Data for the bub3 strain (AID 167); settings: S. cerevisiae bub3 mutant strain, at 50.0 µM, stronger effect = higher value
Method in brief: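 Growth of a checkpoint-deficient yeast mutant is measured after compound exposure. Values represent inhibition relative to vehicle.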

[6] = NCI Yeast Anticancer Drug Screen. Data for the mlh1 rad18 strain (AID 175); settings: S. cerevisiae mlh1 rad18 strain growth inhibition; at 50.0 µM; stronger effect = higher value
Method in brief: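 Inhibition values reflect reduced growth of mutant yeast versus vehicle-treated controls following compound exposure; the mutations affect DNA damage repair.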

Compound	growth inhibition [1]	growth inhibition [2]	growth inhibition [3]	growth inhibition [4]	growth inhibition [5]	growth inhibition [6]
S=c1nc[nH]c2c1cnn2-c1ccccc1	5.6%	19.6%	54.4%	-13.2%	-7.3%	40.2%
COc1ccc(C=C(c2ccc(OCc3ccccc3)cc2)c2ccc(OCc3ccccc3)cc2)cc1	13.2%	-7.7%	6.55%	7.5%	-28.1%	-28.1%
Cn1nnc(/C(N)=N/N=C/c2ccccc2)n1	1.95%	-10.8%	-1.55%	-22.2%	-12.6%	-15.4%
CCN(CC)C(=O)c1ccncc1C(=O)c1ccncc1	-1.2%	-3.55%	-8.4%	-14.3%	-1.95%	-10.1%
Nc1nc(-c2ccccc2)cc(-c2cc(Cl)ccc2O)n1	13.9%	-0.55%	-3.1%	20.5%	6.4%	6.55%
COc1ccc(N/N=C(/c2ccccc2)c2noc(-c3ccccc3)n2)cc1	79.5% (active)	92.2% (active)	88.8% (active)	89.3% (active)	94.1% (active)	92.6% (active)
CCOC1(OCC)CCC2(CC1)c1ccccc1-c1ccccc12	9.5%	15.8%	2.95%	1.15%	-7.45%	14.8%
CCCNS(=O)(=O)c1ccccc1C(=O)NC1CCCCC1	3.25%	-9.9%	4.05%	10.8%	-19.7%	22.2%
CCCCCOC(=O)OC(C)CNC(=O)C(C)OC(=O)OCCCCC (stereo not given)	-17.4%	-33.5%	-12.5%	-61.4%	-9.5%	-29.4%
COc1cccc(C2C(C(=O)O)=C(CO)Oc3cc4c(cc32)OCO4)c1 (stereo not given)	21.4%	15.8%	21.9%	13.6%	12.6%	15.2%
Nc1nc2c(c(-c3cccc(Cl)c3)n1)COC/C2=C\c1cccc(Cl)c1	26.3%	20.8%	25.2%	20.2%	25.4%	24%
CC1=C(O)c2cn(C)cc2C(=O)C1=O	26.1%	24.9%	18%	26.6%	31.9%	28.3%
COc1ccc(NC(=O)CN)cc1	1.3%	-9.9%	0.2%	-2.55%	7.6%	0.7%
CCOc1c(N=Nc2ccccc2C)c(C)nn1C(N)=S	18.1%	0.7%	18.3%	-24.6%	21.1%	23.1%
C=CCNC(=O)CC(C)(C)C	25.6%	12.3%	0.35%	9.3%	23.9%	20.2%
CCN(CC)c1cc2c3c(c1)CCCN3CCC2	-20.9%	-27.9%	-3.85%	2.55%	-8.1%	-0.65%
CCN(CCO)CC(=O)c1ccc(Cl)c(Cl)c1	0.2%	-12.5%	-6.95%	-13.8%	16.1%	-0.9%
COC(=O)CC1C2(C)C3=C(C)C(c4ccoc4)CC3OC2C2OC(=O)C3(C)C=CC(=O)C1(C)C23 (stereo not given)	85% (active)	84.2% (active)	79.2% (active)	81% (active)	82% (active)	90.3% (active)
Cn1ncc2c(N)nc(NCCO)nc21	1.1%	4.75%	-4.75%	-19.1%	13.7%	-0.2%
CC(=O)c1cccc(NC(=O)Nc2cccc(C)n2)c1	-9.55%	32.8%	11.9%	-24.6%	8.55%	12.6%

Compound	growth inhibition [1]	growth inhibition [2]	growth inhibition [3]	growth inhibition [4]	growth inhibition [5]	growth inhibition [6]
O=C(/C=C\c1ccc(/C=C\C(=O)c2ccccc2O)cc1)c1ccccc1O	8.5%	-13.3%	-8.75%	-3.75%	22.2%	-23.3%
CCCCCOc1ccc(C(=O)OC)cc1	-25.9%	-5.15%	6.2%	-22.8%	-0.1%	-20%
CCOc1ccccc1N1C(=O)CSC1=S	15.2%	14.2%	51.2%	-14%	48.9%	30.2%
COc1ccc2cc(OC)ccc2c1	4.95%	-14.6%	-1.15%	22%	1.5%	14%
O=[N+]([O-])c1cccc(N=C(c2ccccc2)N(O)c2ccccc2)c1	1.8%	-19.2%	0.85%	31.9%	10.9%	15.8%
O=c1onc2n1-c1cc(Cl)ccc1C(=S)N1CSCC21 (stereo not given)	1%	8.15%	13.5%	5.4%	2.5%	11.6%
CC1CCC(=N\O)/C(=N/O)C1 (stereo not given)	5.9%	-19.3%	-21.9%	-12.1%	0.65%	-5.3%
COc1cc2oc(=O)ccc2cc1[C@@H]1OC(=O)[C@@]2(C)O[C@@H]12	-0.75%	-6.3%	-1.35%	-35.7%	3.35%	-2.85%
CN(C)/C=N\c1ncnc2c1ccn2C1OC(CO)C(O)C1O (stereo not given)	-2.15%	-5.4%	-10.3%	10.2%	3.15%	-4.7%
O=S(=O)(c1ccccc1)N1C[C@@H]2[C@H](C1)[C@H]1C=C[C@@H]2C1	1.95%	-12.3%	13%	-4.8%	42.6%	-11%
N#CCCC1(CCC#N)CCCCCCC(CCC#N)(CCC#N)C(O)C1O (stereo not given)	10.8%	-12%	-6.45%	3.15%	-15.2%	-46.2%
O=C1CC2CC(=O)C(S(=O)c3ccccc3)C2C1 (stereo not given)	6.25%	11.7%	20.1%	3.35%	-1.6%	18.6%
O=C1c2cc([N+](=O)[O-])ccc2-c2c(F)cccc21	5.5%	8.25%	-1%	-32%	10.2%	4.1%
O=S1(=O)CC(Cl)C(I)C1 (stereo not given)	99.4% (active)	99.7% (active)	99.5% (active)	98.8% (active)	99.5% (active)	99.2% (active)
C=C1C(O)CCC2(C)C1CCC1C2CCC2(C)C(C(C)CCCC(C)C)CCC12 (stereo not given)	-5%	-5.35%	-3.1%	-39.6%	-4.4%	-2.45%
COc1ccc2c(c1)C/C(=C\c1cccc3ccccc13)C2=O	-51.9%	-19.3%	-0.15%	-23.1%	28.1%	-0.7%
Cc1ccc(Cl)c(NC(=O)c2ccccc2Cl)c1	6.2%	8.2%	18.8%	-8%	12.4%	30.9%
COc1ccc(-c2ccc(Cc3ccc(-c4ccc(OC)cc4)o3)o2)cc1	4.35%	-0.35%	6.7%	-72.7%	-6.4%	1%
NC(=O)c1ccccc1NC(=O)C(=O)C(c1cnc2ccc([N+](=O)[O-])cc2n1)[N+](=O)[O-] (stereo not given)	9.7%	-1.1%	19.6%	12.9%	5.85%	28.8%
CC(=O)N(C)CC(c1c(C)[nH]c2ccccc12)c1c(C)[nH]c2ccccc12	15.3%	-12.3%	2.2%	-4%	18%	40.7%
